The list is not random: actives were taken first. Their share in the collection is about 12%.
JMJD2A Tudor inh = blocks the human JMJD2A Tudor domain; AlphaScreen JMJD2A-Tudor / H3K4me3 peptide binding; Potency, µM (titrated, usually from 114 µM), hits mostly inhibitors; 390,000 tested, 4.4% active; AID 504339; also: nearly all actives have a fitted effect of over 50% in size
HP1b binding inh = HP1-beta chromodomain-methylated histone interaction inhibition; P83916; AlphaScreen HP1-beta / biotin-H3K9me3 peptide binding; Potency, µM (highest dose often 114 µM), hits mostly inhibitors; 390,000 tested, 0.56% active; AID 540317; also: nearly all actives have a fitted effect of over 70% in size
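AlphaScreen: HP1-beta (50 nM) preformed 30 min with biotin-H3(1-18)K9me3 peptide (50 nM) in PBS pH 7.4, 0.01% Tween-20. Compound added for 30 min at RT, then streptavidin donor/nickel chelate acceptor beads (10 ug/mL) for 30 min.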
Sfp PPTase inh = inhibitors of Bacillus subtilis Sfp phosphopantetheinyl transferase. Q9F4F7. Biochemical Sfp PPTase activity, qHTS. Potency, µM, most hits filed as inhibitors. 310,000 tested, 3.5% active. AID 1490;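 also: the enzyme is Sfp with the accession as filed and its product quenches rhodamine fluorescence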
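Compounds were incubated with enzyme (final 15 nM) for 15 min at room temperature before substrate addition started the reaction. Fluorescence at 525 nm excitation, 598 nm emission was recorded immediately and after 30 minutes.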
L3MBTL1 inh = L3MBTL1 (human) inhibition; AID 485360; 230,000 tested, 0.66% active; Potency, µM (doses to about 57.1 µM), hits mostly inhibitors; AlphaScreen L3MBTL1–H3K9me1 peptide binding; Q9Y468; also: nearly all actives have a fitted effect of over 60% in size
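AlphaScreen assay: L3MBTL1 (50 nM final) was preincubated 30 min at room temperature with biotinylated H3(1-15)K9me1 peptide (75 nM final), then 30 min with library compounds; streptavidin donor and nickel chelate acceptor beads (10 ug/mL final) added, 30 min dark.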
BAZ2B inh = BAZ2B (human) inhibition. Potency, µM (doses to about 114 µM), actives largely listed as inhibitors. 360,000 tested, 4.4% active. Q9UIF8. AlphaScreen BAZ2B-H3K14Ac peptide displacement; also: nearly all actives have a fitted effect of over 60% in size
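Protein-peptide AlphaScreen: BAZ2B 50 nM, b-H3K14Ac 50 nM, 1x PBS pH 7.4 + 0.01% Tween-20. Preincubation 30 min RT; cpd 30 min RT (top 110 uM); beads 20 min RT, light-protected.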
G9a block = G9a (human) methyltransferase inhibition | Q96KQ7 | G9a H3K9 monomethylation, AlphaScreen, 2 h | Potency, µM (highest dose often 102 µM), hits mostly inhibitors | 350,000 tested, 8.8% active | AID 504332; also: nearly all actives have a fitted effect of over 75% in size
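Signal arises when biotinylated H3K9 peptide, once monomethylated, bridges streptavidin donor and antibody-captured acceptor beads. Enzyme at 20 nM was preincubated 15 min with test compounds; peptide 500 nM and SAM 20 uM then reacted for 2 h.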
Numbers stand for hits; . = inactive; ? = inconclusive; / = no result shown; ! = repeats disagree; [ ] = another dose, or the depositor's remark. Calls follow the shape of the dose curve; as a rule, active = well fitted curve in the direction sought with a large enough effect; inconclusive = small, poorly fitted or top-dose-only effect, or another doubt; inactive = no such curve, though single readings can be large; an effect the other way counts as inactive or inconclusive.

SMILES	JMJD2A Tudor inh	HP1b binding inh	Sfp PPTase inh	L3MBTL1 inh	BAZ2B inh	G9a block
COc1cc(/C=N/N=C(/C(=O)c2ccccc2)c2ccccc2)cc(OC)c1O	44.7µM	?	.	.	?	?
CC1(C)CC(NC(=S)Nc2ccc(S(N)(=O)=O)cc2)CC(C)(C)N1	.	.	.	.	.	50µM
O=C(c1cc(C2CC2)nn1-c1ccccc1)N1CCN(c2ccccn2)CC1	.	.	/	.	.	.
O=C(COc1ccccc1)Nc1nnc(-c2ccccc2Cl)o1	22µM	.	/	/	/	/
C/C(=N\Nc1ccc(C(=O)O)cc1)c1ccc(Br)cc1	71µM	?	.	?	50µM	/
COc1ccc(C2/C(=C(/O)c3ccc(S(=O)(=O)N4CCOCC4)cc3)C(=O)C(=O)N2CCN2CCOCC2)cc1 (stereo unspecified)	.	.	.	/	?	50µM
O=c1c2ccccc2nc(/C=C/c2cccnc2)n1CCc1ccccc1	17.8µM	.	.	/	35.5µM	50.1µM
Cc1cc(=O)[nH]c(NN=C(CC(C)C)CC(C)C)n1	?	.	56.2µM	.	.	?
CNc1c2c(nn1C)CCCC2	20µM!	40µM!	.	.	?	?
COc1ccc(N2CCN(C(=O)CSc3ncccc3-c3nc4ccccc4[nH]3)CC2)cc1	?	.	.	.	?	25µM
COc1cc(NC(=O)CCc2c(C)nn(-c3ccc4nncn4n3)c2C)cc(OC)c1OC	.	.	/	/	.	.
COc1ccccc1N1CCN(S(=O)(=O)c2c(C)sc3ncn(CC(=O)Nc4ccccc4F)c(=O)c23)CC1	.	.	/	/	.	.
O=c1c2cn(Cc3ccc(F)cc3)c3ccccc3c-2nn1Cc1ccc(F)cc1	.	.	.	/	.	32µM
CC(NCc1cccc(S(=O)(=O)N(C)C)c1)c1ccc(F)cc1 (stereo unspecified)	22.4µM	.	?	.	50.1µM	/
CCOc1ccccc1CNC(=O)Cn1nc(N2CCN(c3ccccc3)CC2)ccc1=O	.	.	/	/	?	?
COc1ccc(N(CC(=O)Nc2cccc(C(C)=O)c2)S(=O)(=O)c2ccccc2)c(OC)c1	.	.	/	/	?	3.2µM
COc1ccc(N2C(=O)C(Cl)=C(N(CCO)Cc3ccccc3)C2=O)cc1	.	.	.	.	?	50µM
COC(=O)c1sccc1S(=O)(=O)N(CC(=O)NCc1ccc(C)cc1)c1ccccc1	.	.	/	/	.	.
COc1ccc(C(=O)Nc2nnc(C(F)(F)F)s2)cc1	56µM	?	.	.	.	.
COc1ccc(C2C3=C(CCCC3=O)Nc3ccc4ncccc4c32)cc1OC (stereo unspecified)	.	.	.	/	.	50µM
O=C(CCCSc1ccccc1)Nc1nc(-c2ccccn2)cs1	.	.	.	/	.	?
CCCS(=O)(=O)Nc1c(C(=O)OC)[nH]c2ccccc12	.	.	.	.	.	50.1µM
CCC1=[N+](C)CCn2c(C)ccc21	?	.	.	/	.	1.8µM
O=C(O)CSc1ccnc2cc(Cl)ccc12	.	.	56µM	/	.	56µM
S=c1[nH]nc(-c2ccncc2)n1/N=C/c1cccc(Cl)c1	11µM	.	.	/	.	1µM
SMILES	JMJD2A Tudor inh	HP1b binding inh	Sfp PPTase inh	L3MBTL1 inh	BAZ2B inh	G9a block
CCN(CC)CCCNC(=O)CN1N=C(c2ccccc2)CCC1=O	.	.	/	/	.	?
O=S(=O)(c1ccccc1)N1CCN(Cc2cccc(Cl)c2)CC1	8.9µM	.	.	/	32µM	?
CNCCCC1c2ccccc2C=Cc2ccccc21	.	.	.	.	.	.
COc1ccc(N2C(=O)CC(NCCNc3ccc([N+](=O)[O-])cn3)C2=O)cc1 (stereo unspecified)	.	.	.	.	.	6.3µM
O=C(NC1CCCC1)C(c1cccs1)N(CC1CCCO1)C(=O)Cc1cccs1 (stereo unspecified)	.	.	.	.	.	45µM
Cc1ccc(N2CC(C(=O)N3CCC(C(=O)NC(C)(C)C)CC3)CC2=O)cc1 (stereo unspecified)	?	.	.	/	.	.
CCN1CCOC(=O)C1CC(=O)Nc1cccc(OC)c1 (stereo unspecified)	.	.	/	/	.	?
